Over roughly 33,000 sequences, “E-score (-0.5 to 0.5)” has its median near -0.035; the highest 2% begin near 0.35. This excerpt belongs to a sample that is enriched for the highest values.
biological target: T1, Pdr3 (UniProt P33200); assay: PBM E-score (8-mer binding enrichment) (E-score (-0.5 to 0.5)); higher = stronger / more preferred TF binding; details: protein concentration: 200 nM; construct: GST-full length
T1 sequence: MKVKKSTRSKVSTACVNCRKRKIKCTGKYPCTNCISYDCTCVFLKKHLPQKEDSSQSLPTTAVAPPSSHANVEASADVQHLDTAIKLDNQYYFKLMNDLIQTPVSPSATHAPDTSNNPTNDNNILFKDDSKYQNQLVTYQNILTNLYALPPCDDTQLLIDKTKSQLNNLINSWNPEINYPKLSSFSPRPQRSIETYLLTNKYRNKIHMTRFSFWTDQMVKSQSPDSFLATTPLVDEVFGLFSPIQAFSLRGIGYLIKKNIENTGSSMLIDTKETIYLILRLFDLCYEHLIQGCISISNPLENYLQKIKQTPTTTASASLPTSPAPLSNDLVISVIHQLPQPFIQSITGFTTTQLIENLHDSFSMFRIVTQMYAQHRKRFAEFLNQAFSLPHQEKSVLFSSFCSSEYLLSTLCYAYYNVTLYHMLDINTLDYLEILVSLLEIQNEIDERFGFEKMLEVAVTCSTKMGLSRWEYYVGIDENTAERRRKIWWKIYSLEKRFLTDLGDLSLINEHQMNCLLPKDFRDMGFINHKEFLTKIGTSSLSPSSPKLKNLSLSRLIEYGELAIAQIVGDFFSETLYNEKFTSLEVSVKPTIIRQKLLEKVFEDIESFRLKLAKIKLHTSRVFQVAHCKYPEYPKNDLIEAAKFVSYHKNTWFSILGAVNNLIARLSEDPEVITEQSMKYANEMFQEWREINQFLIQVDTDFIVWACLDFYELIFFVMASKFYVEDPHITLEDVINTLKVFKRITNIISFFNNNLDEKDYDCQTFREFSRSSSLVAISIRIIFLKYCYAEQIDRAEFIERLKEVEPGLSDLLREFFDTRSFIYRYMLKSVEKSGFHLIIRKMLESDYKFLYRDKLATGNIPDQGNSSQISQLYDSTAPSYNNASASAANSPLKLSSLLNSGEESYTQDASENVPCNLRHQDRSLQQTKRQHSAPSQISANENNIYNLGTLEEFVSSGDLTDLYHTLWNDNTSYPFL
Method in brief: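 Using PURExpress in vitro transcription/translation, GST-tagged yeast transcription factors were made in full-length or DNA-binding-domain form. These were applied at about 100-200 nM to double-stranded universal all-10-mer Agilent arrays, and bound protein was detected with fluorescent anti-GST. Scans were normalised with masliner before the Universal PBM Analysis Suite assigned E-scores to ungapped eight-base words pooled with their reverse complements.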

Sequence	PBM E-score
ACCCCGGC	0.153
CCATTCCA	0.0798
CGCGCGGC	0.373
ACGACGGA	0.328
AACGAACT	-0.245
GTCCGAAA	0.264
ACGGTAGT	-0.00668
CGCGGACG	0.342
GCCTGCCC	-0.0411
AGGAAGAC	-0.246
CGGATAAC	0.333
GTACCGTA	0.029
GCGTAGCA	0.0185
ACCCGGAA	0.456
GCGCCGTA	0.251
AGAGGACA	-0.0484
GGTCCGTA	0.293
CCTACTCC	-0.0705
AAAATAAG	-0.194
GATCCGAA	0.365
CGCTTCCC	0.0936
ATAAGGTG	-0.0163
AATTCCGG	0.449
AATCAACT	0.0921
CCCGGCCC	0.247
CTGGCGGA	0.131

Sequence	PBM E-score
TTGCGAAA	0.119
ACGCGGCG	0.209
CAAGGAAG	-0.0209
CGACCTCC	0.208
GTCGGAGA	0.173
AGCCCCAT	-0.0914
CATTTCCA	-0.0296
ACGGAAGG	0.397
ACCGGGCG	0.0259
CGGGGATC	0.28
AATTTCCG	0.442
ACGGACGG	0.245
GCGGATCA	0.296
AGCCTTAG	-0.37
CCCGCGCG	0.382
CTCGGCAG	0.219
CTAGAAAG	-0.189
CTTTCCCC	0.117
CTGGGATA	0.0272
CCGGAGCC	0.403
CATGAAAC	0.0519
GAGCGGAC	0.0792
CCTCCGCA	0.00168
AATACGGA	0.351
ACGGGCCA	0.117
GTGGCCGA	0.107

Sequence	PBM E-score
AATCCGCG	0.388
CGGCGGTC	0.145
CTAACGAA	-0.0337
TGCCGGAA	0.454
AAGGAAGC	-0.0529
GCCAGTAC	-0.0709
GCGGCCGC	0.35
GTCTCTTA	0.0669
ACGCCGAT	-0.0606
GATCGGAA	0.424
GGAACCTA	0.3
CATTCCTC	0.0812
GACCGGAA	0.401
ACCGGGTA	0.154
AGACCGGA	0.254
ATCCCGTA	0.242
GTCGCGAC	0.38
AATGCCGG	0.308
CCGACGAA	0.193
GCGACGCA	-0.126
GGACAACC	0.0553
AACACAGT	-0.0579
ACAGAAGT	-0.285
GACAAGGA	-0.0759
GAGATAAA	0.122
GCCGAAAA	0.276

Sequence	PBM E-score
GTCCCGTA	0.159
CAGTCTCG	-0.203
AAACCTCA	0.109
ACATCCGT	0.216
GATCCGGC	0.369
ACCGTTCT	-0.0192
ACGCGGGC	0.17
CTCCGTTA	0.216
CCCACCCC	0.198
CCGGCGCC	0.37
GCTAGAGC	-0.272
AACTCCGG	0.416
GCTTGGTA	-0.168
ACGAGATC	0.00781
ACGCGGAA	0.407
CTATTGAC	-0.153
GGTTGCCA	0.233
CCAAGAGG	-0.122
CAACCCGG	0.293
CCCGATCG	0.234
AGCCTTTA	-0.193
CTGGAATA	0.08
AGGAAGCA	-0.16
GTACGGAA	0.402
CATCCCGG	0.431
CGGATCCA	0.413

Sequence	PBM E-score
AACTTCCA	0.0852
ACCGGGAA	0.309
CGATTCCA	0.112
ACACTTCC	0.184
ACCGGGGG	0.0642
TGTCGTAA	-0.113
GAGCGGTA	0.0552
GAAGGGCC	0.00364
AGATCACC	0.0531
GGCCGGCC	0.326
GGAGATGA	0.094
ATCCCTGG	-0.0752
AATTCCAA	-0.0365
CAGCGGAA	0.429
CTTGGGCC	-0.0633
AGGAAGCG	0.0228
ACCGATGG	-0.0565
CGGAACTA	0.473
ATAATCAT	0.0794
TGGAAAAA	0.0433
AATTAGCA	0.103
AGGAACGA	-0.1
TGGAACAA	-0.0164
AGCCCAAT	-0.194
CCCTTCCC	0.0658
TTCGGAAA	0.391

Sequence	PBM E-score
ATCCTGGG	-0.104
AATTTAAT	0.128
CAAAAACC	0.0333
CTGAATTC	-0.136
ATGTCTAG	-0.064
GGGAATAA	0.199
ATGCGGAA	0.416
CACCCGGG	0.398
ACCCGTTG	0.0389
CGCTTTGC	0.0905
ACTCCGAT	0.203
TCGCGGAA	0.404
AGTCGGAA	0.414
ACCACGGA	0.377
TAAATTAA	0.0873
ACGGCACC	-0.0873
CGCATCAC	-0.0776
CGTGCGCA	-0.111
GCGGGCAC	0.216
AAACCTAC	-0.103
GATCGGAC	0.362
AGCGGCGC	0.137
ATGTCTCA	-0.0576
GACGTATC	-0.0675
CCGCCGCC	0.244
ATGGAAAG	0.0226

Sequence	PBM E-score
ATCCCAAA	0.0137
GGCGAGCA	0.0206
CTCGGAAC	0.474
CTCGGAAA	0.372
ACTAGCCG	0.105
AGCTGTTG	-0.0549
CCCAGATC	-0.145
CCGAAGAG	0.129
CAATTCCG	0.435
CATTCGGA	0.356
AATTCGGA	0.365
ACCGGACC	0.297
AGGAAACC	0.00802
CCGGAGAG	0.363
GTCCCGCA	0.229
ACAGTATC	-0.21
GGGGAACA	-0.00834
GCTCGGTA	0.123
ACCCGGGA	0.448
CTACCGGA	0.335
GAATAGGA	0.0694

— the supplement of paper PMC3334620
